Compounds with a hit are over-represented: about 0.3% of the library has one in this group of screens.
hcGAS lum: human cGAS inhibition; inhibition, % at 12.5 µM; AID 1259398; recombinant h-cGAS, ATP depletion, Kinase-Glo luminescence; 290,000 tested, 0.081% active;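 note: 0% = vehicle reaction and 100% = reaction without DNA for no activity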
Target sequence (Q8N884 whole entry, looked up): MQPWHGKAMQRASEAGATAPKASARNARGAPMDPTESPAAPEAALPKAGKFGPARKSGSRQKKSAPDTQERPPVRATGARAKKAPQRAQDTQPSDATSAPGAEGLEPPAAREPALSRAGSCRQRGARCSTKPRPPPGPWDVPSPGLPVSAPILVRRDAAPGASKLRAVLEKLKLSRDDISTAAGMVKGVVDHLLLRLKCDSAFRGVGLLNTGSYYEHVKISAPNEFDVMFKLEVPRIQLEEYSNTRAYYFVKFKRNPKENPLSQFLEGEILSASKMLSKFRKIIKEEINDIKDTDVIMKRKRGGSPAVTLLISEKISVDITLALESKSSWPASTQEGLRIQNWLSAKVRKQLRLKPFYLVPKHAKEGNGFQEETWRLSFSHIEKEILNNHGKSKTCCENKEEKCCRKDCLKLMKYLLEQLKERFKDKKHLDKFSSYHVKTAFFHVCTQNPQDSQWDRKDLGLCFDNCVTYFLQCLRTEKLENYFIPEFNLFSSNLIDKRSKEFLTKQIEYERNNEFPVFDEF
mcGAS inh: mouse cGAS inhibition by luminescence. Q8C6L5. recombinant cGAS, Kinase-Glo ATP depletion luminescence. inhibition, % at 12.5 µM. 160,000 tested, 0.15% active. AID 1259399;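 note: 0% = negative control wells and 100% = reference inhibitor with no enzyme activity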
NPYLR7 ag: mosquito NPYLR7 agonism; AID 1259423; activation, % at 10 µM; 270,000 tested, 0.15% active; HEK293T NPYLR7/Galpha15, GCaMP6s calcium fluorescence; in the data active = activation above about 40%;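 note: 0% = vehicle and 100% = reference agonist at the receptor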
* marks the source's active call; other numbers are inactive results; x = not tested or not shown. Cut-off read from the data, not from the text of the source, unless noted: active = inhibition above about 40%; inactive = the rest.

SMILES | hcGAS lum | mcGAS inh | NPYLR7 ag
OC[C@@H](O)C(O[C@@H]1O[C@H](CO)[C@H](O)[C@H](O)[C@H]1O)[C@H](O)[C@@H](O)CO (stereo partly specified) | -3.7 | x | x
Cc1ccc(C(=O)Nc2ccc(S(=O)(=O)O)c3cc(S(=O)(=O)O)cc(S(=O)(=O)O)c23)cc1NC(=O)c1cccc(NC(=O)Nc2cccc(C(=O)Nc3cc(C(=O)Nc4ccc(S(=O)(=O)O)c5cc(S(=O)(=O)O)cc(S(=O)(=O)O)c45)ccc3C)c2)c1 | 79.6* | 80.3* | -0.6
O=C1C(Sc2ncn[nH]2)=CC(=NS(=O)(=O)c2ccccc2)c2ccccc21 | 38.4 | 50.7* | 9.3
c1cncc(COC2CCN(CC3CCOC3)CC2)c1 (stereo unspecified) | -7.7 | x | 5.8
O=C(NCc1ccccn1)c1ccc(NC(=O)c2ccco2)cc1 | -13.9 | x | 18.9
O=C(CN1CCN(c2ccc3c(c2)OCCO3)C1=O)NCc1ccccn1 | -12.7 | x | 2.4
COc1cccc(CNC(=O)CCC2CCCN(C(=O)Cc3cccc(C)c3)C2)c1 (stereo unspecified) | -8.9 | x | -1.5
COc1cc(NC(=O)c2cc(=O)c(OCc3ccccc3)c[nH]2)cc(OC)c1OC | -6.1 | x | -5.9
CCc1c(C)nc2c(-c3ccccc3)c(C)[nH]n2c1=O | 5.6 | x | -2.4
N#Cc1cccc(C(=O)N2CCN(C(c3ccccc3)c3ccc(Br)cc3)CC2)c1 (stereo unspecified) | -2.0 | -8.4 | 42.1*
O=S(=O)(O)c1cc(N=C=S)ccc1/C=C/c1ccc(N=C=S)cc1S(=O)(=O)O | 85.8* | x | 2.6
O=C(c1ccco1)N1CCC(c2nc(-c3ccc(F)c(F)c3)no2)CC1 | -0.6 | 2.3 | x
Clc1ccc2c(N3CCCNCC3)ccnc2c1 | -2.7 | -17.5 | 2.5
Clc1c(-c2nnco2)sc2ccccc12 | 0.6 | x | -1.8
Cc1cccc(COC(CN2CCN(S(=O)(=O)c3ccc(C(F)(F)F)cc3)CC2)c2ccc(Cl)cc2)c1 (stereo unspecified) | -0.4 | -5.2 | 22.1
Cc1ccc(-c2ccc(/C=N\Nc3nc4nonc4nc3Nc3ccc(Br)cc3)o2)cc1Cl | 2.9 | 84.1* | -1.7
CCC1CN(C(=O)c2cc(C(C)C)on2)CCC(=O)N1Cc1ccccc1 (stereo unspecified) | -2.9 | x | 62.4*
CCCN(Cc1ccsc1)CC(O)COc1ccccc1 (stereo unspecified) | -4.1 | 40.6* | 26.8
N#Cc1c(SCc2ccccc2C(F)(F)F)sc2c(O)cc(=O)[nH]c12 | 5.9 | 62.8* | -1.0
CN(Cc1ccccc1)Cc1c(O)ccc2c1O/C(=C\c1ccncc1)C2=O | -2.2 | 0.5 | 36.5
Cn1c(C(C#N)=Cc2ccsc2)nc2ccccc21 | 3.2 | -0.8 | -0.8
CSc1nnc2c(n1)OC(c1ccc(Br)cc1)Nc1ccccc1-2 (stereo unspecified) | -9.9 | 5.0 | 1.5
CC(C)(C)c1noc(OCC(=O)Nc2ccccc2)n1 | -5.2 | x | 13.0
COc1ccc(C2c3cccn3-c3ccccc3N2C(=O)CN(C(=O)c2cc(C(F)(F)F)cc(C(F)(F)F)c2)C2CC2)cc1 (stereo unspecified) | -6.3 | -4.3 | -10.9
O=C(CCl)Nc1cc([N+](=O)[O-])ccc1Cl | -2.4 | 51.6* | -6.0
SMILES | hcGAS lum | mcGAS inh | NPYLR7 ag
O=C(NCC1Cc2cccc(F)c2O1)c1ccc(F)cc1 (stereo unspecified) | -1.0 | -4.3 | 5.0
COc1ccc(OC)c(S(=O)(=O)N2CCN(c3cc(-n4ccnc4)nc(C)n3)CC2)c1 | -2.2 | -6.6 | -10.2
COc1ccc(OCC(=O)NCc2cc(-c3ccc4c(c3)OCO4)on2)cc1 | -11.5 | -7.8 | 3.0
O=[N+]([O-])c1ccccc1-n1nc2c3nonc3ccc2[n+]1[O-] | -5.2 | -5.7 | 0.8
O=C(c1cn2cccnc2n1)N1CCCC(Cn2cc(C3CCCC3)nn2)C1 (stereo unspecified) | -5.1 | x | x
Cc1ccccc1C1CCCN1C(=O)C(C)(C)NC(=O)c1cccs1 (stereo unspecified) | 50.2* | x | -2.5
Cc1nc(CS(=O)(=O)Cc2ccc(C(F)(F)F)cc2)cs1 | -10.5 | x | 8.1
O=C1SC(Nc2ccc(I)cc2)C(=O)N1c1ccccc1 (stereo unspecified) | -3.0 | -2.2 | 63.4*
CCOC(=O)c1nn(-c2ccccc2C)c(=O)cc1OCc1ccccc1C | -4.3 | x | 13.4
N#Cc1c(N)oc2c3c(c(O)cc12)C(=O)c1ccccc1C3=O | 48.3* | x | 2.2
N#CC(C#N)=c1c2nn(Cc3ccccc3)nc2c(=C(C#N)C#N)c2nn(Cc3ccccc3)nc12 | -5.8 | -6.2 | 0.3
N#CC(C#N)=C1C=C2C=C(N3CCCCCC3)CCC2CC1 (stereo unspecified) | -6.3 | -4.2 | 673.2*
COc1ccc2nc(/C=C/C(=O)c3ccc(O)cc3)ccc2c1 | -5.8 | 75.7* | -2.7
CC(C)(NC(=O)c1cccs1)C(=O)NC1CCN(Cc2ccccc2)C1 (stereo unspecified) | -1.3 | x | 13.4
O=C(O)c1ccc(CSc2nc(Cl)cc(N3CCOCC3)n2)cc1 | -4.2 | -5.2 | -6.6
O=C(CN1CCCC1c1ccccc1)NCc1ccccc1 (stereo unspecified) | -4.9 | x | 2.9
CC(C)NC(=O)C(C)N1CCc2onc(-c3ccc(C(F)(F)F)cc3)c2C1 (stereo unspecified) | 4.8 | 1.4 | 134.9*
